Results taken from PubChem BioAssay (EPA / NIEHS).
Inconclusive results are not listed. The source holds several records for some structures; these can differ, active in one and inactive in another. The source made the active and inactive calls. How the source made its calls, unless noted: active means hit-call score of the fitted dose curve at least 0.9, where 1 is the maximum; inconclusive means response in the unintended direction; inactive means score below 0.9.

Legend:
[1] = target: Agonist Androgen Response Element (ARE), AR (gene 367) (UniProt P10275); assay: OT_AR_ARELUC_AG_1440: Odyssey Thera (OT) 24-hour CHO-K1 Luciferase Assay for Agonist Androgen Response Element (ARE) (AID 2283379)
Method in brief: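 Seed CHO-K1 cells; dose compounds for 24 h; add D-luciferin plus ATP in PBS; read luminescence. Signal increase relative to vehicle defines agonist activity, with at least 3 replicate wells per sample.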

[2] = target: Retinoic acid receptor RXR-alpha (Homo sapiens) (UniProt P19793); assay: OT_NURR1_NURR1RXRa_1440: Odyssey Thera (OT) 24-hour HEK293T Protein Complementation Assay for Nurr1/retinoid X receptor (RXR) (AID 2283386)
Method in brief: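 HEK293T cells were dosed with compound and read 24 h later by fluorescence intensity in a protein-fragment complementation format, where Nurr1–RXRα interaction reconstitutes a split reporter. Activity was fitted as gain of signal relative to DMSO baseline.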

[3] = target: Peroxisome proliferator-activated receptor gamma (Homo sapiens) (UniProt P37231); assay: OT_PPARg_PPARgSRC1_0480: Odyssey Thera (OT) 8-hour Protein-Complementation Assay for Peroxisome Proliferator-activated Receptor Gamma / SRC-1 Co-activator (AID 2283387);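 further: nuclear to cytoplasmic split Venus YFP fluorescence ratio reporting PPARg SRC-1 interaction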
Method in brief: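 Read-out: 488 nm N/C fluorescence ratio from complemented Venus YFP fragments, ≥350 cells per image, gain-of-signal fitted against DMSO baseline. Fusions of PPARg/SRC-1 with IFP1/IFP2 expressed transiently in HEK293T; compounds applied 8 h.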

[4] = target: Peroxisome proliferator-activated receptor gamma (Homo sapiens) (UniProt P37231); assay: OT_PPARg_PPARgSRC1_1440: Odyssey Thera (OT) 24-hour Protein-Complementation Assay for Peroxisome Proliferator-activated Receptor Gamma/ SRC-1 Co-activator (AID 2283388);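 further: nuclear to cytoplasmic ratio of reconstituted Venus YFP fluorescence in fixed imaged cells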
Method in brief: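 Readout: nuclear-to-cytoplasmic 488 nm fluorescence ratio, ≥350 cells per image, 8 images per well, after 24 h compound exposure of HEK293T expressing PPARg/SRC-1 split-YFP fusions. Activity fitted in positive direction against DMSO.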

[5] = target: Estrogen receptor beta (Homo sapiens) (UniProt Q92731); assay: OT_ER_ERbERb_1440: Odyssey Thera (OT) 24-hour HEK293T Protein-Complementation Assay for Estrogen Receptor-beta/-beta Homodimer (AID 2283380);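 further: fluorescence gain from ER beta LBD homodimer complementation read by laser scanning cytometry; scored as signal increase over DMSO baseline for both agonists and antagonists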
Method in brief: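 HEK293T cells stably expressing human ER-beta LBD (aa 310-547) PCA homodimer pair, dosed 24 h; formaldehyde-fixed, Draq5-stained. Readout: increase in nuclear (agonist) or nuclear plus cytoplasmic (antagonist) fluorescence intensity versus DMSO, gain-of-signal fitting.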

[6] = target: Estrogen receptor (Homo sapiens) (UniProt P03372); assay: OT_ERa_GFPERaERE_0480: Odyssey Thera (OT) 8-hour HeLa Transcription Induction Assay for Estrogen Receptor (AID 2283381; active means hit-call score of the fitted dose curve at least 0.9, where 1 is the maximum; inactive means score below 0.9)
Method in brief: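 HeLa cells dosed with compound and imaged by fluorescence microscopy at 8 h; GFP induction from an ERE reporter quantified by high-content image analysis and fitted as gain of signal against DMSO baseline.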

[7] = target: Estrogen receptor (Homo sapiens) (UniProt P03372); assay: OT_ERa_GFPERaERE_0120: Odyssey Thera (OT) 2-hour HeLa Transcription Induction Assay for Estrogen Receptor (AID 2283382)
Method in brief: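 HeLa cells were dosed with test chemical and read 2 hours later for GFP-ERα/ERE-linked fluorescent protein induction by fluorescence microscopy. Gain-of-signal was fitted relative to DMSO baseline, quantified by high content image analysis.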

[8] = target: Bile acid receptor (Homo sapiens) (UniProt Q96RI1); assay: OT_FXR_FXRSRC1_0480: Odyssey Thera (OT) 8-hour HEK293T Protein-Complementation Assay for Farnesoid X receptor/SRC-1 Co-activator (AID 2283383)
Method in brief: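 HEK293T cells expressing FXR and SRC-1 fused to reporter fragments were dosed with compound for 8 h; fluorescence from the reconstituted reporter marked co-activator recruitment. Gain of signal was fitted against the DMSO baseline.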

[9] = target: Bile acid receptor (Homo sapiens) (UniProt Q96RI1); assay: OT_FXR_FXRSRC1_1440: Odyssey Thera (OT) 24-hour HEK293T Protein-Complementation Assay for Farnesoid X receptor/SRC-1 Co-activator (AID 2283384)
Method in brief: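 HEK293T cells were dosed with compound and read 24 h later by fluorescence intensity from protein-fragment complementation reporting FXR/SRC-1 co-activator interaction. Gain of signal was fitted relative to DMSO negative control as baseline.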

[10] = target: Norway rat Vesicular Monoamine Transporter (VMAT2), neurotransmitter transporter, Slc18a2 (gene 25549) (UniProt Q01827); assay: NVS_TR_rVMAT2: NovaScreen (NVS) Transporter Assay for Norway rat Vesicular Monoamine Transporter (VMAT2), neurotransmitter transporter (AID 2283376);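 further: actives lower the bound radioligand signal below the DMSO level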
Method in brief: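 Rat forebrain tissue preparation used in a cell-free radioligand binding format; displacement read by filter-based scintillation counting 1 hour after dosing. Primary screen in duplicate at 25 uM, actives then run in concentration series; loss of signal versus DMSO baseline.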

[11] = target: human Norepinephrine Transporter (NET), SLC6A2 (gene 6530) (UniProt P23975); assay: NVS_TR_hNET: NovaScreen (NVS) Transporter Assay for human Norepinephrine Transporter (NET) (AID 2283377);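 further: cell-free membrane protein extracted from CHO cells expressing human NET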
Method in brief: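 Radioligand binding to human NET in cell-free CHO-derived protein preparations, read by filter-based scintillation counting 1 hour after dosing. Loss of signal versus DMSO baseline indicated displacement; primary screening in duplicate at 25 uM, actives then titrated.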

[12] = target: Retinoic acid receptor RXR-alpha (Homo sapiens) (UniProt P19793); assay: OT_NURR1_NURR1RXRa_0480: Odyssey Thera (OT) 8-hour HEK293T Protein Complementation Assay for Nurr1/retinoid X receptor (RXR) (AID 2283385)
Method in brief: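 HEK293T cells expressing Nurr1 and RXRα fused to reporter fragments were dosed with compound for 8 hours. Complex formation was read as fluorescence intensity and analysed as gain of signal against DMSO as baseline.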

[13] = CEETOX_H295R_OHPREG: CeeTox H295R High-throughput Steroidogenesis Assay for OH-Pregnenolone (OHPREG) (AID 2283434; active means hit-call score of the fitted dose curve at least 0.9, where 1 is the maximum; inactive means score below 0.9); conditions: actives raise or lower the signal
Method in brief: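 Human adrenal H295R cells were prestimulated 48 h with 10 uM forskolin, then exposed 48 h to chemical in 0.1% DMSO. Medium 17alpha-hydroxypregnenolone was quantified by HPLC-MS/MS after MTBE extraction; bidirectional fitting versus DMSO baseline.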

[14] = CEETOX_H295R_OHPROG: CeeTox H295R High-throughput Steroidogenesis Assay for OH-Progesterone (OHPROG) (AID 2283435; active means hit-call score of the fitted dose curve at least 0.9, where 1 is the maximum; inactive means score below 0.9); conditions: actives raise or lower the signal
Method in brief: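 H295R human adrenal cells were prestimulated 48 h with 10 uM forskolin, then exposed 48 h to test chemical (0.1% DMSO final). 17alpha-hydroxyprogesterone in medium was measured by HPLC-MS/MS after MTBE extraction; bidirectional fitting vs DMSO.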

[15] = CEETOX_H295R_ANDR: CeeTox H295R High-throughput Steroidogenesis Assay for Androstenedione (ANDR) (AID 2283436; active means hit-call score of the fitted dose curve at least 0.9, where 1 is the maximum; inactive means score below 0.9); conditions: actives raise or lower the signal
Method in brief: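 H295R human adrenal cells (passages ≤10) were exposed to test chemicals for 48 h; androstenedione in medium was MTBE-extracted and quantified by HPLC-MS/MS against a 7-point standard curve. Bidirectional fitting used DMSO as baseline.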

[16] = CEETOX_H295R_ESTRADIOL: CeeTox H295R High-throughput Steroidogenesis Assay for Estradiol (AID 2283440; active means hit-call score of the fitted dose curve at least 0.9, where 1 is the maximum; inactive means score below 0.9;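 further: estradiol secreted into medium quantified by LC-MS/MS after dansyl derivatisation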); conditions: actives raise or lower the signal
Method in brief: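 H295R, 48 h forskolin (10 uM) prestim → 48 h compound, 0.1% DMSO final. Estradiol in medium: MTBE extraction, dansyl chloride derivatization, LC-MS/MS. Fit bidirectional vs DMSO baseline; MTT viability in same wells.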

[17] = CEETOX_H295R_ESTRONE: CeeTox H295R High-throughput Steroidogenesis Assay for Estrone (AID 2283441; active means hit-call score of the fitted dose curve at least 0.9, where 1 is the maximum; inactive means score below 0.9;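 further: estrone secreted into medium measured by LC-MS/MS after dansyl derivatization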); conditions: actives raise or lower the signal
Method in brief: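 H295R cells; 48 h forskolin (10 uM) prestimulation; 48 h compound exposure, 0.1% DMSO final. Medium estrone: MTBE extraction, dansyl derivatization, HPLC-MS/MS. Bidirectional fit vs DMSO.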

Measured: AC50

Bile acid receptor (Homo sapiens), sequence (Q96RI1 whole entry, looked up, the tested form may be a part): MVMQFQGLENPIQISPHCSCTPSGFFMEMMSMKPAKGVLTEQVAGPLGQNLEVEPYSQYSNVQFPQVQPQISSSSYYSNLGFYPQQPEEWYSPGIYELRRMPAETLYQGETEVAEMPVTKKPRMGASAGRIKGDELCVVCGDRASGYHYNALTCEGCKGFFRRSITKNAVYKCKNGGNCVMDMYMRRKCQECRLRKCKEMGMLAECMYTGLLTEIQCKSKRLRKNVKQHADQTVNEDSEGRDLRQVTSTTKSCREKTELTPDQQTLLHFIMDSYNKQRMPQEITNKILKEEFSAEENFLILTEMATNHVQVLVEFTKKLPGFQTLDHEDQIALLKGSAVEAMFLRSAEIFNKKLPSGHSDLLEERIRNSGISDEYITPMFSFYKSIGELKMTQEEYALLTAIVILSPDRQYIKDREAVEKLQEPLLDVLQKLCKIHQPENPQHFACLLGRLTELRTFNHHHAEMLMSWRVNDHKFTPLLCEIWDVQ
Peroxisome proliferator-activated receptor gamma (Homo sapiens), sequence (P37231 whole entry, looked up, the tested form may be a part): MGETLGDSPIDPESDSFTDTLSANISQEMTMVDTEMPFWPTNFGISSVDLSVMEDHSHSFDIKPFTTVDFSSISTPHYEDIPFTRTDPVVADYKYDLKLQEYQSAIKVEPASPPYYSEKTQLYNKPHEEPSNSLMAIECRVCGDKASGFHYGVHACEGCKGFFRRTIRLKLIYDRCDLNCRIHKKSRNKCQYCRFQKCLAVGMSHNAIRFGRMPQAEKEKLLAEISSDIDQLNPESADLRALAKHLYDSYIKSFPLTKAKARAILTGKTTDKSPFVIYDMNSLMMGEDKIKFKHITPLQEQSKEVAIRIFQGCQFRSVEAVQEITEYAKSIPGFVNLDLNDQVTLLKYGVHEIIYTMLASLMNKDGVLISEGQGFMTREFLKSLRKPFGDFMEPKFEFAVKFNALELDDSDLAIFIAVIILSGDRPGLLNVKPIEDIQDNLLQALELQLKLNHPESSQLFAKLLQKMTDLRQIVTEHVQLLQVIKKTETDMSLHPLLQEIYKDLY
Retinoic acid receptor RXR-alpha (Homo sapiens), sequence (P19793 whole entry, looked up, the tested form may be a part): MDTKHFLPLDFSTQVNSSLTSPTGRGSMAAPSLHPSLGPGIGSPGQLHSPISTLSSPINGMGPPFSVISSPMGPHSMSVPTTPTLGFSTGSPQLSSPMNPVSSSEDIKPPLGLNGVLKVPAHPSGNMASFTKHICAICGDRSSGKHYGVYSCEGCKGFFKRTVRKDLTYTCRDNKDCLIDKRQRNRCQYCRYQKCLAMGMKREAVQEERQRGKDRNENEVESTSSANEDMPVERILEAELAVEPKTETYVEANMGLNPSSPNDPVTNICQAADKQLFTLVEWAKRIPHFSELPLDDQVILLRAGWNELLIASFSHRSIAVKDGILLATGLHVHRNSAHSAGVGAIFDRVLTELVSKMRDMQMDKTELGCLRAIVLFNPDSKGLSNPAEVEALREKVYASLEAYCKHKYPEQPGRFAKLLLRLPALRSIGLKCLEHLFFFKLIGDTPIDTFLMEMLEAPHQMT
Estrogen receptor beta (Homo sapiens), sequence (Q92731 whole entry, looked up, the tested form may be a part): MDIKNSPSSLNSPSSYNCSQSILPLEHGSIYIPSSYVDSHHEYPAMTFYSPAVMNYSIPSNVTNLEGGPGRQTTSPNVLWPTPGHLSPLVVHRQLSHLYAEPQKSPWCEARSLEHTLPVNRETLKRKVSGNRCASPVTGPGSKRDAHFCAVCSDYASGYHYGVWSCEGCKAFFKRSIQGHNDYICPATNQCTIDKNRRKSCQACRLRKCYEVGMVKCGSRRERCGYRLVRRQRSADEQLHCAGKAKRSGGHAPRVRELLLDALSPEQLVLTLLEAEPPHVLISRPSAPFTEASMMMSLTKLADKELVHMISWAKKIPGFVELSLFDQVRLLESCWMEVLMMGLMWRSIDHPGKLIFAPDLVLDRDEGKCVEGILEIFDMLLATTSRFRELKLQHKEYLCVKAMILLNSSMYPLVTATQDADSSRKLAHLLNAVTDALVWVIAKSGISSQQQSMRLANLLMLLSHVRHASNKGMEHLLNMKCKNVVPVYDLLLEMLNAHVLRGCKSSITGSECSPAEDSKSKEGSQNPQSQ
Estrogen receptor (Homo sapiens), sequence (P03372 whole entry, looked up): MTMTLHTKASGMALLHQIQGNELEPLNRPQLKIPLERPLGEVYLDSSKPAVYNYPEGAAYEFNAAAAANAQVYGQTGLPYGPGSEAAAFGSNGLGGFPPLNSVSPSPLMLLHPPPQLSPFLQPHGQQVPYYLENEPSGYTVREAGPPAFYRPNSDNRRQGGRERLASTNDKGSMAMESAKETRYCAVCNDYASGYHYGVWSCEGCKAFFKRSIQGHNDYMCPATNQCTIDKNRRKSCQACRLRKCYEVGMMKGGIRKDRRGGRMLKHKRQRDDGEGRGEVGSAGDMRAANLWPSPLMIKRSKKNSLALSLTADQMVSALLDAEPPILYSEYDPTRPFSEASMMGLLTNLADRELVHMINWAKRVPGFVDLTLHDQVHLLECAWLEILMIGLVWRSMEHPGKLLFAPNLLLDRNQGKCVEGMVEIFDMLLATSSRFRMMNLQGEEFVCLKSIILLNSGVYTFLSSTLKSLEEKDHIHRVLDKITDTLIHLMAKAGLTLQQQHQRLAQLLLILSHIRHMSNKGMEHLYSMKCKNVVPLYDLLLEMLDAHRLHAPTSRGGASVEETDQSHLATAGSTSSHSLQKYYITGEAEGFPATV
Agonist Androgen Response Element (ARE), AR (gene 367), sequence (P10275 whole entry, looked up): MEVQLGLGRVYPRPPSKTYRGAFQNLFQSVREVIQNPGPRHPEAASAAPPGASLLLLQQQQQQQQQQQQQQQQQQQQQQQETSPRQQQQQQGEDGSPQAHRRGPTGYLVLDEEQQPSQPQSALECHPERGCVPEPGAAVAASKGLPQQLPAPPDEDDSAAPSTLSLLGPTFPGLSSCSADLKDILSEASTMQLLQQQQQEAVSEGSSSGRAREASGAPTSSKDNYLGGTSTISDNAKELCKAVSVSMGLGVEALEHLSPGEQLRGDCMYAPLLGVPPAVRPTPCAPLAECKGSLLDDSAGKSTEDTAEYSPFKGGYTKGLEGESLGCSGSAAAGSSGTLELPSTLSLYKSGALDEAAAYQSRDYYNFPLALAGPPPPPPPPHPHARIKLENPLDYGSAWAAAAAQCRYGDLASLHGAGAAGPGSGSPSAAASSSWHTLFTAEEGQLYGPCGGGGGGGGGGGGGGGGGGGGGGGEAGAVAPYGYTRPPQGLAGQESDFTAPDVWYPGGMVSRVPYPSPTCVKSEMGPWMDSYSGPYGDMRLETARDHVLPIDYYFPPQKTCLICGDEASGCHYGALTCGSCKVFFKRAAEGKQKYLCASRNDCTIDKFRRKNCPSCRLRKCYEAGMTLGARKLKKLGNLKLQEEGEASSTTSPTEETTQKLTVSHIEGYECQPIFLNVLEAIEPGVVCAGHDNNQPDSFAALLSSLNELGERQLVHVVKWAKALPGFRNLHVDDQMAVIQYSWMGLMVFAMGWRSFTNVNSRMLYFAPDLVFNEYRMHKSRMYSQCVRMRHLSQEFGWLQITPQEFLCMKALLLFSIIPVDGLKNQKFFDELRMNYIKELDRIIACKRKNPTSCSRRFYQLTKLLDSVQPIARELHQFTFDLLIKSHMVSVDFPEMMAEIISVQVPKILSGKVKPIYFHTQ
human Norepinephrine Transporter (NET), SLC6A2 (gene 6530), sequence (P23975 whole entry, looked up): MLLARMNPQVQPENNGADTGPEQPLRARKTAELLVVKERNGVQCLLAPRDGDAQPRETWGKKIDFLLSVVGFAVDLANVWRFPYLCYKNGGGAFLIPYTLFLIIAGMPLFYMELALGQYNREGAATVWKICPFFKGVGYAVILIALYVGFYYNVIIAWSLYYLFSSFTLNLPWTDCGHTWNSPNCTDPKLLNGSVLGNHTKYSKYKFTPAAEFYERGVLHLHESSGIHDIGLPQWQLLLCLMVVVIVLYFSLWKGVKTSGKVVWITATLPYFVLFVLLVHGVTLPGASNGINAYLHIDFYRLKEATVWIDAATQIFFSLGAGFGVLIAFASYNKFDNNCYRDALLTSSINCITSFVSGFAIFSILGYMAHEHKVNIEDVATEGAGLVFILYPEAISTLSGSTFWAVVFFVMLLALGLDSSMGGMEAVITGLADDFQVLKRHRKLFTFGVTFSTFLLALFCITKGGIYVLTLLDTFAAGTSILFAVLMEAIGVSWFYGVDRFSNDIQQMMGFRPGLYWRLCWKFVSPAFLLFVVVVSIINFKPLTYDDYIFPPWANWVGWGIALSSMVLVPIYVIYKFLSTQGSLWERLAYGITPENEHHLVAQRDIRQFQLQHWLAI
Norway rat Vesicular Monoamine Transporter (VMAT2), neurotransmitter transporter, Slc18a2 (gene 25549), sequence (Q01827 whole entry, looked up): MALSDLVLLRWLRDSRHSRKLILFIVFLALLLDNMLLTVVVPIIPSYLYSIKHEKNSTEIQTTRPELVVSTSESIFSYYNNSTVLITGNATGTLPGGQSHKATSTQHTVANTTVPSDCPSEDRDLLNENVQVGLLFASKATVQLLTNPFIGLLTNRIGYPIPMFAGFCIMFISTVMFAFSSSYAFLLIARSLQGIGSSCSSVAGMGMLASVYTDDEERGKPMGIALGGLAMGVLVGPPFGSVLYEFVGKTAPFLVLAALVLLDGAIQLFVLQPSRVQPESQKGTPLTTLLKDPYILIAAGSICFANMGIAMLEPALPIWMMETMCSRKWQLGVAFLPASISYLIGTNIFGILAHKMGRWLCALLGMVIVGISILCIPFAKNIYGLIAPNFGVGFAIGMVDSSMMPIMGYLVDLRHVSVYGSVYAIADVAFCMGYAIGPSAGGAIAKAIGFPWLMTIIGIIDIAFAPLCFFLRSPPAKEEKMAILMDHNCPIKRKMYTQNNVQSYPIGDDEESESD

CCCOc1nn(C(=O)NS(=O)(=O)c2ccccc2C(=O)OC)c(=O)n1C
inactive: [1] | [2] | [3] | [4]

COP(=O)(OC)OC(Br)C(Cl)(Cl)Br (stereo not drawn)
inactive: [5] | [6] | [7] | [8] | [9] | [2] | [4]

CC[C@H](C)[C@H]1O[C@]2(C=C[C@@H]1C)C[C@@H]1C[C@@H](C/C=C(\C)[C@@H](O[C@H]3C[C@H](OC)[C@@H](O[C@H]4C[C@H](OC)[C@@H](NC)[C@H](C)O4)[C@H](C)O3)[C@@H](C)/C=C/C=C3\CO[C@@H]4[C@H](O)C(C)=C[C@@H](C(=O)O1)[C@]34O)O2
inactive: [7] | [2] | [3] | [4]
active: [10] 4.68 µM | [11] 5.29 µM | [6] 17.9 µM

CC(C)N(C(=O)SCC(Cl)=C(Cl)Cl)C(C)C
inactive: [5] | [2]
active: [8] 21.9 µM | [9] 80.5 µM | [2] 77.9 µM

CNC(=O)ON=C(SC)C(=O)N(C)C
not listed: [3] | [8] | [9] | [10] | [11]
inactive: all other assays above

CCCSP(=O)(OCC)Oc1ccc(Br)cc1Cl (stereo not drawn)
inactive: [5] | [9] | [12] | [2] | [3] | [4] | [13] | [14]
active: [8] 25 µM | [12] 44 µM

C#CCC1=C(C)C(OC(=O)C2C(C=C(C)C)C2(C)C)CC1=O (stereo not drawn)
active: [8] 33 µM | [9] 49.8 µM | [12] 66.7 µM | [2] 79.6 µM
inactive: [5] | [12] | [2] | [4] | [13] | [14]

CCOC(=O)CC(SP(=O)(OC)OC)C(=O)OCC (stereo not drawn)
inactive: [5] | [8] | [9] | [12] | [2] | [4]

O=c1ccc(=O)[nH][nH]1
inactive: [1] | [8] | [12] | [2] | [3] | [4]

Cc1cc(C2CC2)nc(Nc2ccccc2)n1
inactive: [10] | [6] | [7] | [9] | [2] | [3] | [4]
active: [11] 3.82 µM | [5] 50 µM | [8] 20.4 µM

CCOP(=O)(OCC)Oc1cc(C)nc(C(C)C)n1
inactive: [5] | [8] | [9] | [2] | [4]

CCCCOC(=O)c1ccccc1C(=O)O
inactive: [1] | [5] | [8] | [9] | [12] | [2] | [4]

C[N+]1(C)CCCCC1
inactive: [1] | [5] | [12] | [2] | [4]

CCc1cccc(CC)c1N(COC)C(=O)CCl
inactive: [5] | [6] | [7] | [8] | [9] | [12] | [3] | [4]
active: [2] 0.714 µM

Cc1ccn2nc(S(=O)(=O)Nc3c(F)cccc3F)nc2n1
inactive: [5] | [8] | [9] | [12] | [2] | [3] | [4]

CC1(C(=O)Nc2ccc(O)c(Cl)c2Cl)CCCCC1
active: [5] 20.6 µM | [13] 7.52 µM | [14] 9.28 µM
inactive: [8] | [9] | [2] | [3] | [4]
